# NPR1 antag: antagonists of human natriuretic peptide receptor Npr1 | Potency, µM (titrated, usually from 46.3 µM), for inactives: at the top dose activity change, negative = inhibition, hits mostly inhibitors | AID 1347048 | HEK293 hNpr1 GloSensor cGMP, ANP-stimulated luminescence | 76,000 tested, 1.6% active | P16066; calls by dose curve; also: nearly all actives have a fitted effect of over 60% in size
#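 HEK293 cells stably expressing human Npr1 and cGMP GloSensor pGS-40F, loaded 2 h with 2% GloSensor reagent, given compound 30 min at room temperature. Luminescence read before and 20 min after 0.1 nM hNppA.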
# HEK293 tox: kills HEK 293 cells; AID 1345083; 94,000 tested, 6.6% active; HEK 293 viability, ATP luminescence (CellTiter-Glo), 48-72 h; Potency, µM (highest dose often 115 µM), for inactives: at the highest dose activity change, negative = cytotoxicity, most hits filed as inhibitors; also: nearly all actives have a fitted effect of over 60% in size
#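 HEK 293 cells seeded at 250 cells/well were exposed to compound for 48 or 72 hr at 37 degree Celsius. Viability taken as ATP content by CellTiter-Glo luminescence.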
# FLuc inh: Photinus pyralis luciferase inhibition; Potency, µM (titrated, usually from 115 µM), actives largely listed as inhibitors; AID 1347043; purified P. pyralis luciferase, luminescence, biochemical; 76,000 tested, 2.5% active; also: nearly all actives have a fitted effect of over 65% in size
# Target sequence (P08659 whole entry, looked up): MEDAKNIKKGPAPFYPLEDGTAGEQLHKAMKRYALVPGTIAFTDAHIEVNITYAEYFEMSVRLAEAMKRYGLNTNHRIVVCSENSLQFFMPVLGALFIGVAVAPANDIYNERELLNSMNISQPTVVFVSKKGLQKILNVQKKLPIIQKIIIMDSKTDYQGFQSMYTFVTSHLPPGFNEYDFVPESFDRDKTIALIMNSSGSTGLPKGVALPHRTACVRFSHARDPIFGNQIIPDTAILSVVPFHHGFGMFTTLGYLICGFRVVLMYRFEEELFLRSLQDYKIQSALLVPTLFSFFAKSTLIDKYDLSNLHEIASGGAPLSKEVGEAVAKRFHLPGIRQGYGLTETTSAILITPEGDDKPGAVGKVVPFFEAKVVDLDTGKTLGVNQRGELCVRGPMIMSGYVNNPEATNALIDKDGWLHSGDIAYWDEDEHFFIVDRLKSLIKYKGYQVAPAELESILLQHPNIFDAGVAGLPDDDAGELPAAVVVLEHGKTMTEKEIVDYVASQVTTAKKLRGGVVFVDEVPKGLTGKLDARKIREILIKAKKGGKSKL
#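 Purified P. pyralis luciferase (10nM final) in 50mM Tris acetate pH 7.5, 10mM Mg acetate, 0.01% Tween-20, 0.05% BSA with 10uM D-luciferin and 10uM ATP. Compounds titrated qHTS. Luminescence imaged on CCD.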
# SNCA expr inhib: reduces expression of the alpha-synuclein gene | HEK-293 SNCA-luciferase knock-in, luminescence, 24 h | Potency, µM (doses to about 57.2 µM), inactives show top-dose activity change, negative = inhibition, usual class: inhibitors | 140,000 tested, 0.17% active | AID 1671194;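 also: plate controls were DMSO cells for no effect and cell-free wells for full effect; nearly all actives have a fitted effect of over 45% in size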
# HEK293 viab: counter-screen for SNCA expression inhibitors: cell viability; HEK-293-SNCA-luc viability, GF-AFC fluorescence, 24 h; 150,000 tested, 0.12% active; Potency, µM (series often up to 57.1 µM), for inactives: at the top dose activity change, negative = cytotoxicity, actives largely listed as cytotoxic; AID 1671193;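 also: 0% = DMSO-treated cells and -100% = medium-only wells without cells; nearly all actives have a fitted effect of over 30% in size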
#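 HEK-293-SNCA-luc cells (1500/well) plated 24 h, then exposed 24 h to a dilution series; GF-AFC added 30 min at 37C, fluorescence 405/540 nm; normalised to medium-only and DMSO wells, Hill fit.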
# NIH3T3 tox: cytotoxic compounds in NIH 3T3 cells. NIH 3T3 viability, CellTiter-Glo ATP luminescence, 48-72 h. Potency, µM (doses to about 96.7 µM), for inactives: top-dose activity change, negative = cytotoxicity, actives largely listed as inhibitors. 94,000 tested, 4.3% active. AID 1345082; also: nearly all actives have a fitted effect of over 55% in size
#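 Luminescent ATP readout (CellTiter-Glo, 10 min RT) after 48 or 72 hr compound exposure of NIH 3T3 cells seeded at 400 cells/well in 1536-well format; quantitative HTS.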
# Active calls of the source: *; i = inactive; ? = inconclusive; . = not tested or not shown; [ ] = dose if it differs, or a comment. A selection: hits, their analogues and other compounds. The true share with any hit is near 7.4%. Unless noted, calls follow the shape of the dose curve; as a rule, active = well fitted curve in the direction sought with a large enough effect; inconclusive = small, poorly fitted or top-dose-only effect, or another doubt; inactive = no such curve, though single readings can be large; an effect the other way counts as inactive or inconclusive. Unless noted, % is scaled to controls: 0 for no effect and ±100 for the full control effect; potency is read from the fitted curve at half-maximal effect.
SMILES,NPR1 antag,HEK293 tox,FLuc inh,SNCA expr inhib,HEK293 viab,NIH3T3 tox
CCn1nccc1C(=O)N1CCC2(CC1)CC(N(Cc1ccccc1)C1CC1)CCO2 (stereo unspecified),-29%,45µM*,i,-7%,5%,-21%
COc1ccc(CN2CCCC3(C2)C(=NC2CCCCC2)NC(=O)N3c2cccc(OC)c2)cc1 (stereo unspecified),.,?,.,?,-9%,?
COc1ccc(-n2nc(C)c([C@@H]3C=C[C@@H](NCc4cccc(Cl)c4)C3)c2C)cc1,?,28µM*,40µM*,-1%[87.6 µM],?,25µM*
COc1ccc(CCNC(=O)C2CCCN(Cc3cccc(-c4ccc(F)cc4F)c3)C2)cc1 (stereo unspecified),.,10µM*,.,?,-28%,?
CN1CCN(c2ccc(Nc3cc(-c4cccc(-n5ccc6cc(C7CC7)cc(F)c6c5=O)c4CO)cn(C)c3=O)nc2)CC1,.,.,.,.,-37%,.
Cc1cc(C)cc(-c2ccc(CN3CCCC(N[S+](C)(=O)[O-])C3)cc2)c1 (stereo unspecified),.,40µM*,.,0%,4%,?
CCOC(=O)C1CCN(C(=O)c2ccc3nnc(-c4cc(C(F)(F)F)cc(C(F)(F)F)c4)n3c2)CC1,.,?,.,4%,5%,-18%
Cc1nccc(N2CCC(COc3ccc4c(cnn4CC[S+](C)(=O)[O-])c3)CC2)n1,?,?,i,-24%[87.6 µM],-4%[87.6 µM],?
CCn1cc(C(=O)N2CCCC(C(=O)Nc3cccc(-c4cc5ccccc5[nH]4)c3)C2)cn1 (stereo unspecified),-5%,40µM*,?,-13%,-10%,?
O=C(Nc1ccccc1)Nc1cccc(-c2nnc3n2CCCC3)c1,-3%,-4%,i,66%,15%,4%
Cc1nc2cccnc2n1CC1CCCN(S(=O)(=O)Cc2ccc(Cl)cc2)C1 (stereo unspecified),?,32µM*,i,-8%,-11%,?
Cc1cccc(-c2nc(Cn3c(-c4ccccc4)nc(C)c(CCO)c3=O)c(C)o2)c1,-26%,79µM*,i,-17%,-11%,?
Cc1cc(C(=O)NCc2ccncc2)c2c(C3CCNCC3)noc2n1,.,i,.,10%,8%,5%
CSCCNC(=O)c1cc(-c2ccc(Cl)cc2Cl)nc2c1cnn2C,.,?,.,1%,-9%,?
COC1CCC(C(=O)N2CCCn3nc(C)c(-c4ccccc4-c4ccccc4)c32)CC1 (stereo unspecified),2%[70.6 µM],?,i,?,-12%[87.6 µM],?
O=C(Cc1ccccc1)N1CC(Oc2ccc(-c3nc(-c4ccccc4)no3)cc2)C1,?,?,?,14%,-2%,-5%
O=C1Nc2ccccc2C12CCN([S+](=O)([O-])c1ccsc1)CC2,-28%,45µM*,i,-13%,-19%,-8%
COc1cccc(-c2ccc(CN3CCCC(N[S+](=O)([O-])c4cccs4)C3)cc2)c1 (stereo unspecified),.,13µM*,.,-14%,-14%,32µM*
O=C(Nc1cc(-c2ccccn2)nn1-c1ccccc1)C1CC1,.,-5%[172 µM],.,-27%[87.6 µM],-6%[87.6 µM],-9%[138 µM]
Cc1nn2c(c1-c1ccccc1N1CCCC1)N(C(=O)c1cccc(N(C)C)c1)CCC2,-5%[70.6 µM],89µM*,i,?,-30%[87.6 µM],?
CCn1cc(S(=O)(=O)N2CCCCC2c2nc(CCOc3ccc(F)cc3)no2)cn1 (stereo unspecified),-19%,45µM*,i,?,-29%,?
Cc1ccc(-c2cc3c(=O)n(CCNC(=O)c4ccccc4F)ccn3n2)cc1C,5%,?,2µM*,92%,5%,-21%
CC1=NS(=O)(=O)N(C)C=C1C(=O)OCc1nc(-c2cnccn2)no1,2%,2%,i,32%,0%,1%
O=C(Nc1ccccc1F)N1CC2CCC(C1)N2Cc1ccc(Cl)cc1,.,?,.,0%,-1%,?
Cc1ccc(NC(=O)C2(c3ccc4c(c3)OC(F)(F)O4)CC2)nc1-c1cccc(C(=O)O)c1,.,.,.,0.076µM*,?,.
SMILES,NPR1 antag,HEK293 tox,FLuc inh,SNCA expr inhib,HEK293 viab,NIH3T3 tox
O=C(NCCc1ccc(Cl)cc1)c1nc2cccnc2n(CCc2ccccc2)c1=O,.,?,.,?,-4%,?
COc1ccccc1C(=O)NC1CCN(c2ccnc3ccnn23)CC1,.,?,.,?,2%,?
Cc1nn(-c2ccc(C(C)C)cc2)c(C)c1[C@@H]1C=C[C@@H](NCc2cccc(C#N)c2)C1,-19%[70.6 µM],25µM*,?,-24%[87.6 µM],?,?
O=C1COc2ccc(-c3ccncc3)nc2CN1Cc1ccc(C(F)(F)F)cc1,-7%[70.6 µM],79µM*,i,?,0%[87.6 µM],?
COc1ccc(Cn2c(=O)c(C(=O)N3CCN(C(=O)Cc4ccc(F)cc4)CC3)nc3cccnc32)cc1,.,?,.,8%,-13%[12.5 µM],-23%
Cc1cccc(C)c1-c1cc(C(=O)NCc2cccc(Cl)c2)c2cnn(C)c2n1,.,?,.,-2%,-4%,?
Clc1ccc(N2CCN(c3ncnc4c3cnn4-c3ccccc3)CC2)cc1Cl,.,.,.,37%,2%,.
Cc1cnc(NC(=O)c2ccc3c(c2)OCCN(c2ccccc2)C3)s1,-16%[70.6 µM],?,?,19%[87.6 µM],-10%[87.6 µM],?
COc1ccc([C@H]2C[C@@H](O)[C@@H](O)[C@@H]2NCc2ccc(Cl)cc2)cc1,-21%[70.6 µM],100µM*,i,?,-20%[87.6 µM],?
Cc1cc(F)ccc1OCC(=O)c1ccc2c(c1)N(C(C)C(=O)N1CCCCC1)C(=O)CO2 (stereo unspecified),-4%,50µM*,?,34%,-22%,?
O=C1NC(=NC2CCCC2)C2(CCCN(CC3CCCCC3)C2)N1c1cccnc1 (stereo unspecified),.,?,.,?,-4%,7.1µM*
C=CCn1cc2c3c(cccc31)[C@H](CC(C)C)N[C@H](C(=O)NC1CCC1)C2,-5%[70.6 µM],63µM*,i,?,-13%[87.6 µM],?
CN(C)c1ccc2ncc(Nc3ccc(Cl)cn3)n2n1,-17%[70.6 µM],?,i,6%[87.6 µM],6%[87.6 µM],112µM*
Cc1nnc2ccc(N3CCCC(NC(=O)NC(C)C)C3)nn12 (stereo unspecified),.,-16%[172 µM],.,.,.,-21%[138 µM]
CC(=O)c1cccc(NC(=O)Cn2c(N3CCc4ccccc4C3)nc(C)cc2=O)c1,-22%,45µM*,i,?,?,?
CC(=O)N1CCCC(C(=O)N2CCC(c3nc4ncccc4[nH]3)CC2)C1 (stereo unspecified),.,i,.,-11%,0%,2%
